Laboratory results as given in doi:10.1101/2024.03.05.583629.

What follows are sequences tested against pT7_6His-AlfaTag-HOXD13 (human, UniProt P35453 263-343) (assay: PADIT-seq). Details: dsDNA, one strand shown.
pT7_6His-AlfaTag-HOXD13, sequence (P35453 263-343): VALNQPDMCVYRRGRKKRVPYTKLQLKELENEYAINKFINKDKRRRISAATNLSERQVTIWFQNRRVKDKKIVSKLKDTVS
In the case of “CTCGAGGATATCAAGATCTGGCCTCGGCTCCGTAAAAGGAACCTCTAGCTAGCCGACTCACTATAGGGATAATCGCCCTGAGCAAAGACC”, the binding signal is reported as 1.22 ± 0.0847 log2FC.
With “CTCGAGGATATCAAGATCTGGCCTCGGCATTTTATCCGGAACCTCTAGCTAGCCGACTCACTATAGGGATAATCGCCCTGAGCAAAGACC” the binding signal was 1.17 ± 0.0736 log2FC.
With “CTCGAGGATATCAAGATCTGGCCTCGGCTTTTTAAGTGGAACCTCTAGCTAGCCGACTCACTATAGGGATAATCGCCCTGAGCAAAGACC” the binding signal was 1.17 ± 0.094 log2FC.
“CTCGAGGATATCAAGATCTGGCCTCGGCTGACCACGCGGAACCTCTAGCTAGCCGACTCACTATAGGGATAATCGCCCTGAGCAAAGACC” was tested, and the binding signal was -1.02 ± 0.112 log2FC.
“CTCGAGGATATCAAGATCTGGCCTCGGCCTTTTAGCTGGAACCTCTAGCTAGCCGACTCACTATAGGGATAATCGCCCTGAGCAAAGACC” showed a binding signal of -0.366 ± 0.11 log2FC.
“CTCGAGGATATCAAGATCTGGCCTCGGCAGGCTAAAAGGAACCTCTAGCTAGCCGACTCACTATAGGGATAATCGCCCTGAGCAAAGACC” was tested, and the binding signal was -0.781 ± 0.0984 log2FC.
Sequence “CTCGAGGATATCAAGATCTGGCCTCGGCGCGCGAGCGGGAACCTCTAGCTAGCCGACTCACTATAGGGATAATCGCCCTGAGCAAAGACC” has a binding signal of -0.654 ± 0.136 log2FC.
With “CTCGAGGATATCAAGATCTGGCCTCGGCTTTTTATGTGGAACCTCTAGCTAGCCGACTCACTATAGGGATAATCGCCCTGAGCAAAGACC” the binding signal was 2.89 ± 0.0872 log2FC.
In the case of “CTCGAGGATATCAAGATCTGGCCTCGGCCATTTAAAAGGAACCTCTAGCTAGCCGACTCACTATAGGGATAATCGCCCTGAGCAAAGACC”, the binding signal is reported as 2.3 ± 0.0841 log2FC.
“CTCGAGGATATCAAGATCTGGCCTCGGCATTTTAAAAGGAACCTCTAGCTAGCCGACTCACTATAGGGATAATCGCCCTGAGCAAAGACC” showed a binding signal of 2.49 ± 0.0611 log2FC.
“CTCGAGGATATCAAGATCTGGCCTCGGCATTTTAGCGGGAACCTCTAGCTAGCCGACTCACTATAGGGATAATCGCCCTGAGCAAAGACC” gave a binding signal of 0.146 ± 0.1 log2FC.
“CTCGAGGATATCAAGATCTGGCCTCGGCTTTTTAAGGGGAACCTCTAGCTAGCCGACTCACTATAGGGATAATCGCCCTGAGCAAAGACC” was tested, and the binding signal was 1.83 ± 0.0924 log2FC.
“CTCGAGGATATCAAGATCTGGCCTCGGCCTTTTAATGGGAACCTCTAGCTAGCCGACTCACTATAGGGATAATCGCCCTGAGCAAAGACC” gave a binding signal of 2.57 ± 0.0798 log2FC.
For “CTCGAGGATATCAAGATCTGGCCTCGGCAACTGGGCGGGAACCTCTAGCTAGCCGACTCACTATAGGGATAATCGCCCTGAGCAAAGACC”, the binding signal was -0.923 ± 0.12 log2FC.
For “CTCGAGGATATCAAGATCTGGCCTCGGCCTTTTAATAGGAACCTCTAGCTAGCCGACTCACTATAGGGATAATCGCCCTGAGCAAAGACC”, the binding signal was 2.68 ± 0.0826 log2FC.
With “CTCGAGGATATCAAGATCTGGCCTCGGCATTTTAATGGGAACCTCTAGCTAGCCGACTCACTATAGGGATAATCGCCCTGAGCAAAGACC” the binding signal was 2.51 ± 0.077 log2FC.
“CTCGAGGATATCAAGATCTGGCCTCGGCATTTTATAGGGAACCTCTAGCTAGCCGACTCACTATAGGGATAATCGCCCTGAGCAAAGACC” was tested, and the binding signal was 3.25 ± 0.0782 log2FC.
For “CTCGAGGATATCAAGATCTGGCCTCGGCTTCTTAAAAGGAACCTCTAGCTAGCCGACTCACTATAGGGATAATCGCCCTGAGCAAAGACC”, the binding signal was 0.549 ± 0.0953 log2FC.
For “CTCGAGGATATCAAGATCTGGCCTCGGCTTTTTATGGGGAACCTCTAGCTAGCCGACTCACTATAGGGATAATCGCCCTGAGCAAAGACC”, the binding signal was 3.53 ± 0.0874 log2FC.
Work on “CTCGAGGATATCAAGATCTGGCCTCGGCGTCTTAAAAGGAACCTCTAGCTAGCCGACTCACTATAGGGATAATCGCCCTGAGCAAAGACC” yielded a binding signal of 1.44 ± 0.067 log2FC.
“CTCGAGGATATCAAGATCTGGCCTCGGCAGCTTAAAAGGAACCTCTAGCTAGCCGACTCACTATAGGGATAATCGCCCTGAGCAAAGACC” showed a binding signal of 0.129 ± 0.0835 log2FC.
Work on “CTCGAGGATATCAAGATCTGGCCTCGGCATTTTAAGTGGAACCTCTAGCTAGCCGACTCACTATAGGGATAATCGCCCTGAGCAAAGACC” yielded a binding signal of 1.18 ± 0.0951 log2FC.
Sequence “CTCGAGGATATCAAGATCTGGCCTCGGCATGTTAAAAGGAACCTCTAGCTAGCCGACTCACTATAGGGATAATCGCCCTGAGCAAAGACC” has a binding signal of 1.48 ± 0.0814 log2FC.
“CTCGAGGATATCAAGATCTGGCCTCGGCGATTTAAAAGGAACCTCTAGCTAGCCGACTCACTATAGGGATAATCGCCCTGAGCAAAGACC” gave a binding signal of 2.1 ± 0.071 log2FC.
For “CTCGAGGATATCAAGATCTGGCCTCGGCGTTTTACCTGGAACCTCTAGCTAGCCGACTCACTATAGGGATAATCGCCCTGAGCAAAGACC”, the binding signal was -0.352 ± 0.118 log2FC.
For “CTCGAGGATATCAAGATCTGGCCTCGGCGATGTAAAAGGAACCTCTAGCTAGCCGACTCACTATAGGGATAATCGCCCTGAGCAAAGACC”, the binding signal was 0.79 ± 0.0749 log2FC.
For “CTCGAGGATATCAAGATCTGGCCTCGGCGTTTTATGGGGAACCTCTAGCTAGCCGACTCACTATAGGGATAATCGCCCTGAGCAAAGACC”, the binding signal was 3.21 ± 0.0773 log2FC.
Sequence “CTCGAGGATATCAAGATCTGGCCTCGGCGCGGAAGCGGGAACCTCTAGCTAGCCGACTCACTATAGGGATAATCGCCCTGAGCAAAGACC” has a binding signal of -0.566 ± 0.121 log2FC.
Sequence “CTCGAGGATATCAAGATCTGGCCTCGGCGTTTTAACCGGAACCTCTAGCTAGCCGACTCACTATAGGGATAATCGCCCTGAGCAAAGACC” has a binding signal of -0.0101 ± 0.0939 log2FC.
Work on “CTCGAGGATATCAAGATCTGGCCTCGGCGCGTGGCCGGGAACCTCTAGCTAGCCGACTCACTATAGGGATAATCGCCCTGAGCAAAGACC” yielded a binding signal of -1.04 ± 0.14 log2FC.
“CTCGAGGATATCAAGATCTGGCCTCGGCCATATAAAAGGAACCTCTAGCTAGCCGACTCACTATAGGGATAATCGCCCTGAGCAAAGACC” gave a binding signal of 2.76 ± 0.0974 log2FC.
Work on “CTCGAGGATATCAAGATCTGGCCTCGGCGACGTAAAAGGAACCTCTAGCTAGCCGACTCACTATAGGGATAATCGCCCTGAGCAAAGACC” yielded a binding signal of 0.404 ± 0.076 log2FC.
Sequence “CTCGAGGATATCAAGATCTGGCCTCGGCCGCCCATTCGGAACCTCTAGCTAGCCGACTCACTATAGGGATAATCGCCCTGAGCAAAGACC” has a binding signal of -0.894 ± 0.121 log2FC.
For “CTCGAGGATATCAAGATCTGGCCTCGGCATTTTAAAGGGAACCTCTAGCTAGCCGACTCACTATAGGGATAATCGCCCTGAGCAAAGACC”, the binding signal was 2.62 ± 0.0783 log2FC.
“CTCGAGGATATCAAGATCTGGCCTCGGCGGGGTAAAAGGAACCTCTAGCTAGCCGACTCACTATAGGGATAATCGCCCTGAGCAAAGACC” gave a binding signal of -0.462 ± 0.0883 log2FC.
“CTCGAGGATATCAAGATCTGGCCTCGGCACAATAAAAGGAACCTCTAGCTAGCCGACTCACTATAGGGATAATCGCCCTGAGCAAAGACC” gave a binding signal of 2.72 ± 0.0742 log2FC.
“CTCGAGGATATCAAGATCTGGCCTCGGCCCAATAAAAGGAACCTCTAGCTAGCCGACTCACTATAGGGATAATCGCCCTGAGCAAAGACC” gave a binding signal of 2.95 ± 0.095 log2FC.
“CTCGAGGATATCAAGATCTGGCCTCGGCCGCCCAGAGGGAACCTCTAGCTAGCCGACTCACTATAGGGATAATCGCCCTGAGCAAAGACC” showed a binding signal of -1.03 ± 0.139 log2FC.
